This note sets out measurements from PubChem BioAssay (EPA / NIEHS).

Assay [1] is described as follows: ATG_NFI_CIS: Attagene CIS-FACTORIAL HepG2 Assay for human Nuclear Factor I (NFI) (AID 2282989). The conditions noted are these: HepG2 cis-regulatory reporter, NFI response element transcription; actives raise or lower the signal. A digest of the protocol: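 Multiplexed cis-reporter system in human HepG2 cells reports native TF activity as reporter mRNA induction 24 h post-dose. Fragments labelled with 6-FAM, HpaI-digested and resolved by capillary electrophoresis; activity fitted both directions versus DMSO.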

Assay [2] addresses Myc proto-oncogene protein (Homo sapiens) (UniProt P01106). The experiment in a line: ATG_Myc_CIS: Attagene CIS-FACTORIAL HepG2 Assay for human Myelocytomatosis (Myc) Proto-Oncogene Transcription Factor (AID 2282990). The conditions noted are these: HepG2, Attagene cis-reporter transcription factor activity; actives raise or lower the signal. The procedure, abridged: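 Fluorescence intensity of reporter-specific cDNA fragments, separated by capillary electrophoresis, gives the signal. Transfected HepG2 cells carrying cis-promoter reporter constructs are incubated with compound for 24 h; DMSO serves as baseline.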

Assay [3] can be described thus: ATG_NF_kB_CIS: Attagene CIS-FACTORIAL HepG2 Assay for human Nuclear Factor Kappa B (NF-kB) (AID 2282991). The conditions noted are these: HepG2 Attagene cis-factorial NF-kB reporter mRNA; actives raise or lower the signal. The procedure, abridged: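 HepG2 cells transiently transfected with multiplexed cis-element reporter units measuring endogenous transcription factor activity; reporter mRNA read 24 h after dosing by RT-PCR, fluorescent labelling, HpaI digestion and capillary electrophoresis. Bidirectional fit against DMSO baseline.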

A short description of assay [4]: ATG_NRF2_ARE_CIS: Attagene CIS-FACTORIAL HepG2 Assay for human Nuclear Factor Erythroid 2 Related Factor 2 (NFR2) response to Antioxidant Response Elements (ARE) (AID 2282992). The conditions noted are these: HepG2 Attagene ARE/NRF2 reporter, transcription factor activity; actives raise or lower the signal. A digest of the protocol: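 Endogenous transcription factor activity read out as reporter transcript levels (RT-PCR plus capillary electrophoresis, fluorescence) in transiently transfected HepG2 cells. Measured at 24 h after dosing; gain or loss of signal fitted versus DMSO.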

Assay [5] is described as follows: ATG_Oct_MLP_CIS: Attagene CIS-FACTORIAL HepG2 Assay for human Octamer-Binding Transcription Factor (Oct) (AID 2282993). The conditions noted are these: HepG2 Attagene cis-factorial Oct reporter, mRNA; actives raise or lower the signal. The procedure, abridged:
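After 24 h compound exposure, transfected HepG2 cells were lysed for total RNA; reporter-specific cDNA was PCR-amplified, fluorescently labelled and sized by capillary electrophoresis. Bidirectional curve fitting used DMSO as baseline.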

Assay [6] addresses Cellular tumor antigen p53 (Homo sapiens) (UniProt P04637). The experiment in a line: ATG_p53_CIS: Attagene CIS-FACTORIAL HepG2 Assay for human p53 Transcription Factor (AID 2282994). The conditions noted are these: HepG2 p53 cis-element reporter, Attagene mRNA; actives raise or lower the signal. The procedure, abridged:
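Endogenous p53 activity read in transiently transfected HepG2 from a cis-element-driven reporter transcript after 24 h exposure. RNA reverse-transcribed, PCR-amplified, fluorescently labelled and sized by capillary electrophoresis; gain or loss fitted against DMSO baseline.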

Assay [7] has as its target Retinoic acid receptor alpha (Homo sapiens) (UniProt P10276). The experiment in a line: ATG_RARa_TRANS: Attagene TRANS-FACTORIAL HepG2 Assay for human Retinoic Acid Receptor alpha (RARa) (AID 2283005; active means hit-call score of the fitted dose curve at least 0.9, where 1 is the maximum). A digest of the protocol:
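HepG2 transiently transfected with multiplex GAL4-UAS reporter units including a human RARa–GAL4 chimera; 24 h compound exposure. Reporter mRNA quantified by RT-PCR, 6-FAM labeling and capillary electrophoresis; gain of signal versus DMSO.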

Assay [8] deals with Peroxisome proliferator-activated receptor gamma (Homo sapiens) (UniProt P37231). The experiment in a line: ATG_PPARg_TRANS: Attagene TRANS-FACTORIAL HepG2 Assay for human Peroxisome Proliferator-activated Receptor-gamma (PPARg) (AID 2283007; active means hit-call score of the fitted dose curve at least 0.9, where 1 is the maximum). A digest of the protocol: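 HepG2 cells transiently transfected with multiplexed GAL4-UAS reporter units and exogenous chimeric NR-Gal4 proteins; reporter mRNA quantified after 24 h compound exposure by RT-PCR, fluorescent labelling, HpaI digestion and capillary electrophoresis; gain-of-signal fitted versus DMSO baseline.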

The target in assay [9] is Nuclear receptor subfamily 1 group I member 2 (Homo sapiens) (UniProt O75469). The experiment in a line: ATG_PXR_TRANS: Attagene TRANS-FACTORIAL HepG2 Assay for human Pregnane X Receptor (PXR) (AID 2283008; active means hit-call score of the fitted dose curve at least 0.9, where 1 is the maximum). A digest of the protocol:
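Transactivation by exogenous PXR–GAL4 fusion measured as reporter transcript induction after 24 h compound treatment of transfected human HepG2 cells. Read-out via RT-PCR and capillary electrophoresis of labelled fragments, fitted upward relative to DMSO.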

In assay [10] the target is human Retinoic Acid Receptor gamma (RARg), RARG (gene 5916) (UniProt P13631). The experiment in a line: ATG_RARg_TRANS: Attagene TRANS-FACTORIAL HepG2 Assay for human Retinoic Acid Receptor gamma (RARg) (AID 2283009; active means hit-call score of the fitted dose curve at least 0.9, where 1 is the maximum). A digest of the protocol: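 Transactivation of exogenous RARg-Gal4 fusion measured as reporter transcript induction after 24 h in transfected HepG2 cells. RNA reverse-transcribed, amplified, fluorescently labeled and resolved by capillary electrophoresis; increase relative to DMSO.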

Assay [11] has as its target human Peroxisome Proliferator-activated Receptor delta (PPARd), PPARD (gene 5467) (UniProt Q03181). The experiment in a line: ATG_PPARd_TRANS: Attagene TRANS-FACTORIAL HepG2 Assay for human Peroxisome Proliferator-activated Receptor delta (PPARd) (AID 2283002; active means hit-call score of the fitted dose curve at least 0.9, where 1 is the maximum). The procedure, abridged:
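Fluorescence from capillary electrophoresis of labelled RT-PCR reporter fragments gives the signal; DMSO sets baseline. Cells: HepG2 transiently carrying GAL4-UAS reporter units plus chimeric nuclear receptor-Gal4 proteins, exposed to chemicals for 24 h.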

Assay [12] concerns the target human RAR-related Orphan Receptor beta (RORb), RORB (gene 6096) (UniProt Q92753). The experiment in a line: ATG_RORb_TRANS: Attagene TRANS-FACTORIAL HepG2 Assay for human RAR-related Orphan Receptor beta (RORb) (AID 2283010; active means hit-call score of the fitted dose curve at least 0.9, where 1 is the maximum). The procedure, abridged:
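Read-out is reporter mRNA induction, quantified by RT-PCR with fluorescent capillary electrophoresis, 24 h post-dose in transiently transfected HepG2 expressing exogenous NR-Gal4 chimera. Activity fitted upward versus DMSO.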

Assay [13] has as its target human Peroxisome Proliferator-activated Receptor alpha (PPARa), PPARA (gene 5465) (UniProt Q07869). The experiment in a line: ATG_PPARa_TRANS: Attagene TRANS-FACTORIAL HepG2 Assay for human Peroxisome Proliferator-activated Receptor alpha (PPARa) (AID 2283001; active means hit-call score of the fitted dose curve at least 0.9, where 1 is the maximum). A digest of the protocol: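 HepG2, transient MRTU transfection, 24 h treatment. RT-PCR → FAM labelling → capillary electrophoresis. Fit vs DMSO, positive direction.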

As a reminder, the AC50 is the concentration at which the activity in the assay is half-maximal.

Results filed as inconclusive are left out. Active and inactive are the calls of the source. How the source made its calls, unless noted: active means hit-call score of the fitted dose curve at least 0.9, where 1 is the maximum; inactive means score below 0.9.

Sequence of Nuclear receptor subfamily 1 group I member 2 (Homo sapiens) (O75469 whole entry, looked up, the tested form may be a part): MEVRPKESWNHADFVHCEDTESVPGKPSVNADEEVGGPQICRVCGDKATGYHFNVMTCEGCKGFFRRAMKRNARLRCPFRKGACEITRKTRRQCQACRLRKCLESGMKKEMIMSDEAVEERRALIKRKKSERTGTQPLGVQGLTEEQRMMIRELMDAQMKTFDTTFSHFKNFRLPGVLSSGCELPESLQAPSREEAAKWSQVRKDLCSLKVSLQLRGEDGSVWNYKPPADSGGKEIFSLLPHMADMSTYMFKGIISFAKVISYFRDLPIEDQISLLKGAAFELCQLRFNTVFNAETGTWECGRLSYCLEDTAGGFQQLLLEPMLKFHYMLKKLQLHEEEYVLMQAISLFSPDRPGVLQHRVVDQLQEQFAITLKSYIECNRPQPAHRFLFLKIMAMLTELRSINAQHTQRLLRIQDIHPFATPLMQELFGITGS
Sequence of Myc proto-oncogene protein (Homo sapiens) (P01106 whole entry, looked up, the tested form may be a part): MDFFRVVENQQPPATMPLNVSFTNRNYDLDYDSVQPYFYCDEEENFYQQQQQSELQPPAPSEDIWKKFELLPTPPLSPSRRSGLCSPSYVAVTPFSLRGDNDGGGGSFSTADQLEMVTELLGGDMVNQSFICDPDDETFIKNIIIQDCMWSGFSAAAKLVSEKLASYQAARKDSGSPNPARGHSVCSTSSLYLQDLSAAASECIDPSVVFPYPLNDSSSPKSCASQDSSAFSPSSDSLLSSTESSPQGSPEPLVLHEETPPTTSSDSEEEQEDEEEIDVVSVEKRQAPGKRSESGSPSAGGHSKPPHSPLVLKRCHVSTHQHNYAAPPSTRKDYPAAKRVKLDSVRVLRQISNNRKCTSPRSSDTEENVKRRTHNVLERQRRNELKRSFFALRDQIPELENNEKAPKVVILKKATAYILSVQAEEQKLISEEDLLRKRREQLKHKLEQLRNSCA
Sequence of Cellular tumor antigen p53 (Homo sapiens) (P04637 whole entry, looked up): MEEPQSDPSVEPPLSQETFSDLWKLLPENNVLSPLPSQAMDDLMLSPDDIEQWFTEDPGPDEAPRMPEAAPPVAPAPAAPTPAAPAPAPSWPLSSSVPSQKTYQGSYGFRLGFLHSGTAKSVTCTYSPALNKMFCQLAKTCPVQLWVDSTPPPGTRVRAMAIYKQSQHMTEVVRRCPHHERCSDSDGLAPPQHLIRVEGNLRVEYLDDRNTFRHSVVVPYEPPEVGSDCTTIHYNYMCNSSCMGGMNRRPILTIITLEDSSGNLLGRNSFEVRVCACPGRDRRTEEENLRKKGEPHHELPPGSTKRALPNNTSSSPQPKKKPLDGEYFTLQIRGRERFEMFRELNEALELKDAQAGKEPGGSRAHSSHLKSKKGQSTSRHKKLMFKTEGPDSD
Sequence of human RAR-related Orphan Receptor beta (RORb), RORB (gene 6096) (Q92753 whole entry, looked up, the tested form may be a part): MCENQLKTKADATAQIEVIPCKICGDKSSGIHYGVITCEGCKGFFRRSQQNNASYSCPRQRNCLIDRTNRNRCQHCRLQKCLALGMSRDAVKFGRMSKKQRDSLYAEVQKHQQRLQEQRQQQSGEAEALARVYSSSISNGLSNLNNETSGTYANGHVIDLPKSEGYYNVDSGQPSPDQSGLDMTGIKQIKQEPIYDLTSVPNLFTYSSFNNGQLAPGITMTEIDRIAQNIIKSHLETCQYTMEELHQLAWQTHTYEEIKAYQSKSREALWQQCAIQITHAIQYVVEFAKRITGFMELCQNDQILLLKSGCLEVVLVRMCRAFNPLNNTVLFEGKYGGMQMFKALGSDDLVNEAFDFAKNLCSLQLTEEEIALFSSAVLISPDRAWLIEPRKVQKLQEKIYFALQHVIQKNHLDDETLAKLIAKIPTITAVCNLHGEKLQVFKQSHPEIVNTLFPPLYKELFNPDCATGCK
Sequence of Peroxisome proliferator-activated receptor gamma (Homo sapiens) (P37231 whole entry, looked up, the tested form may be a part): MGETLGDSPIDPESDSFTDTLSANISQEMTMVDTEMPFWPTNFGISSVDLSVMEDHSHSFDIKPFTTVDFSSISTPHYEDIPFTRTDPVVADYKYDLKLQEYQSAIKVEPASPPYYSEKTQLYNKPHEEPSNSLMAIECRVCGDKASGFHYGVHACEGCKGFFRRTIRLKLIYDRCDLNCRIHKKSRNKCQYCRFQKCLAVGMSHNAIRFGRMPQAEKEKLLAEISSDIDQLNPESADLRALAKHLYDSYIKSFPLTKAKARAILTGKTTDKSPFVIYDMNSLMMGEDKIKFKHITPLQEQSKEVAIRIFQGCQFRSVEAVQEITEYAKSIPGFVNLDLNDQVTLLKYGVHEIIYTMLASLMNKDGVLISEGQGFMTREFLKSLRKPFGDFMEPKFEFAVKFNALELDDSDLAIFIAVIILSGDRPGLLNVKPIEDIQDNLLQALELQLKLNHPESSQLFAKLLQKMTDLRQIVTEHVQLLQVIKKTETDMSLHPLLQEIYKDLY
Sequence of human Peroxisome Proliferator-activated Receptor delta (PPARd), PPARD (gene 5467) (Q03181 whole entry, looked up, the tested form may be a part): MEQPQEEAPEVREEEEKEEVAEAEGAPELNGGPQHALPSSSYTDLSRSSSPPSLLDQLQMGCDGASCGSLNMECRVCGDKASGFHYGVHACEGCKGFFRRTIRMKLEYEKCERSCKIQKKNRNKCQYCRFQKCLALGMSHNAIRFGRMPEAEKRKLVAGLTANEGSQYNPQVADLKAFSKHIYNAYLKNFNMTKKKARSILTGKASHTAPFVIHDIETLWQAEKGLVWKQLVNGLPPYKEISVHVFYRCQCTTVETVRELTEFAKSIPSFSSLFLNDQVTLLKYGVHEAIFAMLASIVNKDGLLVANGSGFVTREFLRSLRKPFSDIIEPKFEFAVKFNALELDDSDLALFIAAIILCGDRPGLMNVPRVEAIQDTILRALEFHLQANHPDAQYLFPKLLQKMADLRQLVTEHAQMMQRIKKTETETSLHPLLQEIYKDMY
Sequence of human Retinoic Acid Receptor gamma (RARg), RARG (gene 5916) (P13631 whole entry, looked up, the tested form may be a part): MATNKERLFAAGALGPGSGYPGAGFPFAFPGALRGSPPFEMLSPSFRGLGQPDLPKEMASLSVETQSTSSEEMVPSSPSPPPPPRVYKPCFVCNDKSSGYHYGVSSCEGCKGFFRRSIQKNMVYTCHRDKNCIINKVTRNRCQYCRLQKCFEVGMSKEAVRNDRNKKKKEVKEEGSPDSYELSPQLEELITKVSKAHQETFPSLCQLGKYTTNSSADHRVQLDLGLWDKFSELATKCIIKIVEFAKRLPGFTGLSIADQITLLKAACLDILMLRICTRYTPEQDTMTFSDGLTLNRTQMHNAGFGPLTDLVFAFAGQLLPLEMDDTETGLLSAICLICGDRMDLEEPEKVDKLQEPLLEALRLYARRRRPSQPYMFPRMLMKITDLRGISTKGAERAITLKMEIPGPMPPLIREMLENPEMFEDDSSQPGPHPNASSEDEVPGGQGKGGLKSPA
Sequence of Retinoic acid receptor alpha (Homo sapiens) (P10276 whole entry, looked up, the tested form may be a part): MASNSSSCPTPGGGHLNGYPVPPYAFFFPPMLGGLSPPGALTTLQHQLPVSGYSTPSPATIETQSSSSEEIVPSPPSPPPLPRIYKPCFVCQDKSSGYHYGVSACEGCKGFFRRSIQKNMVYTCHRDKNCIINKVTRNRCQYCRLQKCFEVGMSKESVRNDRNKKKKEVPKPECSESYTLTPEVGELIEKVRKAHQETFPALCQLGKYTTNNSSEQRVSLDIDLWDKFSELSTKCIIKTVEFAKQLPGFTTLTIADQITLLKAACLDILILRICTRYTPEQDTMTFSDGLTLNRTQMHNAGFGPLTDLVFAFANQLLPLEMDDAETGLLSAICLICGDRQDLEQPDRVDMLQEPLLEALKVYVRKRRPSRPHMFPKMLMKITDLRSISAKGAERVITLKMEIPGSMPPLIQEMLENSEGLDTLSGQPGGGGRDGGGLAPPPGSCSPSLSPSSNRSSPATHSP
Sequence of human Peroxisome Proliferator-activated Receptor alpha (PPARa), PPARA (gene 5465) (Q07869 whole entry, looked up): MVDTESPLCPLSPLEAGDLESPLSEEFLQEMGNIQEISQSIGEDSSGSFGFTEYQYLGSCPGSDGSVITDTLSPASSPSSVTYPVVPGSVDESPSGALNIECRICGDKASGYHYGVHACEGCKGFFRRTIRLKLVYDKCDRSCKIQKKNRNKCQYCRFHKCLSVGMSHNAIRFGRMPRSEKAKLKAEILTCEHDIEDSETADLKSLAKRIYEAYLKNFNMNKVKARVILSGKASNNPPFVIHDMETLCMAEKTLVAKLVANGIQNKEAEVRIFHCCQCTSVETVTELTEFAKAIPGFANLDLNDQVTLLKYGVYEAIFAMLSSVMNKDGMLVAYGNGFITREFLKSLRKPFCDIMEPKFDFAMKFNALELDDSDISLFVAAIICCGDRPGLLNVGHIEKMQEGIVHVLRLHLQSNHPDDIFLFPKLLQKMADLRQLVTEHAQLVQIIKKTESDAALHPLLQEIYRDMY

As to `CC(C)[C@@H](Nc1ccc(C(F)(F)F)cc1Cl)C(=O)OC(C#N)c1cccc(Oc2ccccc2)c1` (stereo not given in full), the result in [1], in assay [2], in assay [3], in [5], in [6] and in assay [7] was inactive. Besides, in assay [10], the outcome was inactive. Besides, the results for the half-maximal activity concentration (AC50) in [4], in [8] and in assay [9] were 17.1 µM (active), 5.11 µM (active) and 0.51 µM (active), respectively.
For the compound `CCCCN(CCCCO)N=O`, the compound was classed as inactive in [1], in assay [2], in assay [3], in assay [4], in assay [5] and in assay [6]. In addition, the call in [11], in assay [8], in assay [9] and in assay [12] was inactive.
Take `CCCCOP(=O)(CCCC)OCCCC`: the compound was called inactive in [1], in [2], in [3], in assay [4], in [5] and in assay [6]. In addition, the result in assay [11] and in assay [12] was inactive. Also, the AC50 in assay [8] was 38.4 µM (active); in assay [9], 8.52 µM (active).
As for `COC(=O)Nc1cccc(OC(=O)Nc2cccc(C)c2)c1`, the call in assay [1], in assay [2], in [3], in [5], in [6] and in [11] was inactive. For the same compound, the compound was called inactive in assay [8] and in assay [12].
As to `O=C(NC(=O)c1c(F)cccc1F)Nc1cc(Cl)c(OC(F)(F)C(F)C(F)(F)F)cc1Cl` (stereo not given), the result in assay [1], in assay [2], in [3], in assay [5], in assay [6] and in assay [13] was inactive. For the same compound, the compound was called inactive in [8], in assay [9], in [10] and in assay [12].
For the compound `O=C(NC(=O)c1c(F)cccc1F)Nc1ccc(Cl)cc1`, the outcome in [1], in [2], in [3], in assay [4], in assay [5] and in assay [9] was inactive. The AC50 in [8] is 0.636 µM (active).
